# Values joined by “and” are separate entries in the source; they are usually repeats but may differ in a detail not shown here. Equal values may be shown once. The panel holds about 83,000 compounds, 20% with a hit somewhere; the sample as a whole holds those more often.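 Values shown are percent growth following 48 h exposure of cells in 96-well plates to a single concentration of compound; below 10 was considered active.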 Active and inactive are the calls of the source.
# System: SK-MEL-2 melanoma
# Experiment: NCI-60 one-dose screen, 48 h (100 = growth as untreated, 0 = no growth, -100 = all killed)
# Conditions: 10 µM unless noted
row,SMILES,growth
1,O=[N+]([O-])c1ccccc1/C=N\Nc1ccccc1,86.9% (inactive) and 107% (inactive)
2,CCN(CC)CCNc1cc(-c2cccc(OC(F)(F)F)c2)nc2ccc(N3CCCC3)cc12,52.2% (inactive) and -30.5% (active) and 4.6% (active)
3,CC(=O)Nc1cc(S(=O)(=O)O)cc2cc(S(=O)(=O)O)c(N=Nc3ccccc3)c(O)c12,116% (inactive) and 88.7% (inactive)
4,CC(C)CNC(=O)c1ccccc1C(=O)NC1(C(=O)NCC(C)C)CCCC1,103% (inactive) and 100% (inactive)
5,COc1cc2nc(N3CCN(C(=O)C4COc5ccccc5O4)CC3)nc(N)c2cc1OC (centres undefined),112% (inactive) and 93.8% (inactive)
6,O=C(Cc1cccc2ccccc12)N/N=C/c1ccc2c(c1)CCC2,84.6% (inactive)
7,CC1=C(/C=C/C(C)=C/C=C/C(C)=C/C(=O)O)C(C)(C)CCC1,87.5% (inactive) and 94.7% (inactive)
8,O=C(Nc1ccc(Br)cc1)c1cc(Br)ccc1O,-30.5% (active) and 13.2% (inactive)
9,Cc1cc(-c2ccc(NS(=O)(=O)c3ccccc3)c(C)c2)ccc1NS(=O)(=O)c1ccccc1,85% (inactive) and 102% (inactive)
10,O=C(CCl)c1ccc2c(c1)Nc1ccccc1S2,80.5% (inactive) and 72.5% (inactive)
11,CC1CCCc2sc3nc(NNC(=O)c4cnccn4)n(-c4ccccc4)c(=O)c3c21 (centres undefined),11.3% (inactive) and 25.1% (inactive)
12,Cc1cc(O)c(C(C)C)cc1N,113% (inactive) and 119% (inactive)
13,COc1ccc2cc3[n+](cc2c1OC)CCc1cc2c(cc1-3)OCO2,90.7% (inactive) and 104% (inactive)
14,COc1c(/C(C)=N/N=c2sc(C(C)=O)nn2-c2ccc(Cl)cc2)c(Oc2ccccc2)c(OC)c2occc12,111% (inactive) and 114% (inactive)
15,OC(COc1cccc2ccccc12)CN1CCN(c2ccc(Cl)cc2)CC1 (centres undefined),103% (inactive) and 98.8% (inactive)
16,CNc1ccc2nc3ccc(=[N+](C)C)cc-3sc2c1,4.78% (active) and 4.79% (active)
17,CC1=NN(c2ccccc2)C(=O)C1C(=O)c1ccccc1 (centres undefined),96.6% (inactive)
18,OCCN1CCN(CCO)CC1,104% (inactive) and 97.3% (inactive) and 115% (inactive)
19,CC1=CCC2CC1C2(C)C (centres undefined),88.2% (inactive) and 108% (inactive)
20,COc1cc(/C=N/Nc2nc3c([nH]2)c(=O)n(C)c(=O)n3C)ccc1O,98.2% (inactive) and 108% (inactive)

row,SMILES,growth
1,S=C(S)N1CCCC1,98% (inactive) and 99.7% (inactive)
2,CC(=O)Oc1cc(C(=O)O)cc(OC(C)=O)c1OC(C)=O,119% (inactive) and 107% (inactive)
3,CCN(CC)C(=O)c1cccnc1,108% (inactive)
4,O=C(Nc1cccc(Cl)c1)c1cc2ccccc2cc1O,27.3% (inactive) and 7.7% (active)
5,Cn1c(SSc2ccc(-c3cccnc3)n2C)ccc1-c1cccnc1,106% (inactive) and 107% (inactive)
6,CN1CCN(CCC=C2c3ccccc3Sc3ccc(S(=O)(=O)N(C)C)cc32)CC1,68.5% (inactive) and 53.7% (inactive)
7,Oc1c(Cl)cc(Cl)cc1Sc1cc(Cl)cc(Cl)c1O,-21.7% (active) and -41% (active) and 79.7% (inactive)
8,Cn1c(=O)n(-c2ccc(C(C)(C)C#N)cc2)c2c3cc(-c4cnc5ccccc5c4)ccc3ncc21,-42.4% (active)
9,O=C(N/N=C/c1ccccc1)N/N=C/c1ccccc1,123% (inactive) and 119% (inactive)
10,COc1ccc(-c2cn[nH]c2-c2cc(OC)c(OC)c(OC)c2)cc1N,47.8% (inactive) and 62.1% (inactive)
11,C1CCCCNCCC1,115% (inactive)
12,COc1ccccc1C(C)=O,109% (inactive)
13,NS(=O)(=O)c1cc2c(cc1Cl)NC(C(Cl)Cl)NS2(=O)=O (centres undefined),104% (inactive) and 135% (inactive)
14,O=C(Oc1cccc(OC(=O)c2ccccc2)c1)c1ccccc1,93.2% (inactive)
15,CC1(c2ccc3ccccc3c2)CCC(=O)O1 (centres undefined),86.6% (inactive)
16,CC1=C(/C=C/C(C)=C/C=C/C(C)=C/C=N/NC(=S)NC(=S)N/N=C/C=C(C)/C=C/C=C(C)/C=C/C2=C(C)CCCC2(C)C)C(C)(C)CCC1,-66.4% (active) and -84.6% (active)
17,CCCCOc1cc(C(=O)NCCN(CC)CC)c2ccccc2n1,120% (inactive) and 99.6% (inactive)
18,COc1cc2c(c(OC)c1OC)-c1ccc(OC)c(=O)cc1[C@@H](NC(C)=O)CC2,-1.11% (active) and 20.8% (inactive) and 30.7% (inactive)
19,CN1CCN(c2ccc3nc(-c4c(N)c5c(F)cccc5[nH]c4=O)[nH]c3c2)CC1,45.5% (inactive)
